In PubChem BioAssay (NCATS):
Unmarked numbers belong to inactive results. Inconclusive results are not listed. A call without a number means that no potency is given here. The source made the active and inactive calls. Unless noted, the call rests on the fitted dose curve; in most records, active means well fitted curve in the direction sought with a large enough effect; inconclusive means small, poorly fitted or top-dose-only effect, or another doubt; inactive means no such curve, though single readings can be large; an effect the other way counts as inactive or inconclusive.

What was measured:
Tov-21-G = experiment: Primary qHTS to identify gynecologic anti-cancer compounds using libraries of approved drugs and bioactive compounds (AID 1345084); conditions: Gynecologic cancer cell panel viability, ATPlite luminescence, 48 h; series mostly up to 57.5 µM; further: nearly all actives have a fitted effect of over 55% in size; further: potency means the concentration at half of the fitted maximal effect
Procedure, shortened: (§1)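 Five-point cytotoxicity, 48 h drug exposure at 37 C, 5% CO2, on cells seeded 16 h beforehand. ATP content read by ATPlite luminescence.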

Tov112D = experiment: as above; conditions: Gynecologic cancer cell panel viability, ATPlite luminescence, 48 h; series mostly up to 57.5 µM
Procedure, shortened: as §1

[1] = Drug repurposing screens with cells derived from glioblastoma tumor samples (AID 1345199); conditions: GBM patient neurospheres viability, ATP luminescence, 48 h; further: nearly all actives have a fitted effect of over 40% in size; further: potency means the concentration at half of the fitted maximal effect
Procedure, shortened: (§2)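 Four patient lines of CD133+ GBM neurospheres were screened at several concentrations; hits were retested in those lines plus three slower-growing GBM lines, using 48-hour treatment and ATP-based viability.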

astro = experiment: as above; conditions: viability, ATP luminescence, 48 h; series mostly up to 45.9 µM
Procedure, shortened: as §2

[2] = biological target: Nuclear receptor subfamily 1 group I member 2 (Rattus norvegicus) (UniProt Q9R1A7); experiment: qHTS assay for small molecule activators of the rat pregnane X receptor (rPXR) signaling pathway (AID 651751; call rule not given here); conditions: rPXR reporter cells, luciferase (One-Glo), 24 h
Chain of Nuclear receptor subfamily 1 group I member 2 (Rattus norvegicus) (Q9R1A7 whole entry, looked up): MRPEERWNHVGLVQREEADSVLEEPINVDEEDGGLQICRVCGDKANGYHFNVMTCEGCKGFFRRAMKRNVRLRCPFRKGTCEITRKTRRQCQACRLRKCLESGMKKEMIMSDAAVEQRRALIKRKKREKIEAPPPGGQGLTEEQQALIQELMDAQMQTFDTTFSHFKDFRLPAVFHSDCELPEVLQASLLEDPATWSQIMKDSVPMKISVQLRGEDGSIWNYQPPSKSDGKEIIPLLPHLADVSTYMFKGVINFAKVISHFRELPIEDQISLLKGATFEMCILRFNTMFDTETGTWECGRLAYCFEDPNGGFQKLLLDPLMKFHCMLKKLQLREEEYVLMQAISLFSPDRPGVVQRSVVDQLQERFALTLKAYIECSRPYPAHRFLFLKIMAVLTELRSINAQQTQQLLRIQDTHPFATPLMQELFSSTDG

In the case of `CN1[C@H]2C[C@H](OC(=O)[C@H](CO)c3ccccc3)C[C@@H]1[C@@H](O)C2`, the Potency (Tov-21-G) is reported as “inactive” and the Potency (Tov112D) is reported as “inactive”.

In the case of `CC(N)Cc1c[nH]c2ccccc12` (stereo unspecified), the Potency (Tov-21-G) is reported as “inactive” and the Potency (Tov112D) is reported as “inactive”.

With `C[C@@]1(C(=O)O)CC[C@]2(C)CC[C@]3(C)C4=CC(=O)c5cc(O)c(O)cc5[C@]4(C)CC[C@@]3(C)[C@@H]2C1` the Potency (Tov-21-G) was “inactive” and the Potency (Tov112D) was “inactive”.

With `C=C(C)[C@H]1O[C@H]2CC[C@@]3(C)[C@@](O)(CC[C@H]4[C@@H]5OC(C)(C)[C@H]6C[C@@H]7C(=C)Cc8c(Cl)cc9[nH]c(c5c9c8[C@@]76O)[C@@]43C)[C@]23O[C@@H]3[C@H]1O` the Potency (Tov-21-G) was “inactive” and the Potency (Tov112D) was “inactive”.

Compound `C/C=C(\C)C(=O)OC1C(C)OC(OC2C(C)OC(OC3CCC4(C)C(=CCC5C4CCC4(C)C(C(C)OC6OC(COC7OC(CO)C(O)C(O)C7O)C(O)C(O)C6O)CCC54O)C3)CC2OC)C(O)C1OC` (stereo unspecified) has an activity change, negative = cytotoxicity (Tov-21-G) of 3.11% [at 11.6 µM] and an activity change, negative = cytotoxicity (Tov112D) of -0.387% [at 11.6 µM].

In the case of `Cc1cccc(NC(=O)N[C@@H]2N=C(c3ccccc3)c3ccccc3N(C)C2=O)c1`, the Potency (Tov-21-G) is reported as “inactive” and the Potency (Tov112D) is reported as “inactive”.

For `CC(C)[C@@H](CN1CC[C@@](C)(c2cccc(O)c2)[C@@H](C)C1)NC(=O)[C@H]1Cc2ccc(O)cc2CN1`, the Potency (Tov-21-G) was “inactive” and the Potency (Tov112D) was “inactive”.

In the case of `O=C1C[C@@H]2OCC=C3CN4CC[C@]56c7ccccc7N1[C@H]5[C@H]2[C@H]3C[C@H]46`, the Potency (Tov-21-G) is reported as “inactive”, the Potency (Tov112D) is reported as “inactive” and the activity, negative = cell killing ([1]; at 45.9 µM (top of the series), tumour line B) is reported as -6.57%. For the same compound, the activity, negative = cell killing ([1]; at 45.9 µM (top of the series), tumour line D) was -6.6%, the activity, negative = cell killing ([1]; at 46.1 µM (top of the series), tumour line C) was 6.33% and the Potency ([1]; tumour line A) was 12600 nM (active). For the same compound, the Potency (astro) was “inactive” and the max response [2] was 0.534%.

With `COC1CC(OC2CCC3(C=O)C(CCC4C3CCC3(C)C(C5=CC(=O)OC5)CCC43O)C2)OC(C)C1OC1OC(CO)C(O)C(O)C1O` (stereo unspecified) the Potency (Tov-21-G) was 199 nM (active) and the Potency (Tov112D) was 100 nM (active).

In the case of `CCc1c(C(=O)C(N)=O)c2c(OCC(=O)OC)cccc2n1Cc1ccccc1`, the Potency (Tov-21-G) is reported as “inactive” and the Potency (Tov112D) is reported as “inactive”.

For `COC(=O)[C@@]12C(=O)C(C)C(=O)[C@]1(C)C(C)=C[C@H]1[C@]3(C=O)CC[C@H](OC(C)=O)C(C)(C)[C@H]3CC[C@@]12C` (stereo partly specified), the Potency (Tov-21-G) was “inactive” and the Potency (Tov112D) was “inactive”.

In the case of `COc1ccccc1CN[C@H]1C2CCN(CC2)[C@H]1C(c1ccccc1)c1ccccc1`, the Potency (Tov-21-G) is reported as “inactive” and the Potency (Tov112D) is reported as “inactive”.

`CCCCCCn1c(=O)c(C(=O)Nc2ccc(C(=O)OCCC)cc2)c(O)c2ccccc21` gave an activity change, negative = cytotoxicity (Tov-21-G) of 0.105% [at 11.6 µM] and an activity change, negative = cytotoxicity (Tov112D) of 27% [at 11.6 µM].

For `CCC(C)(OC(C)=O)C(=O)O[C@H]1[C@H](OC(C)=O)C[C@@H]2[C@@](C)([C@@H]3C[C@H]4C=CO[C@H]4O3)[C@H](C)C[C@H](OC(C)=O)[C@@]2(COC(C)=O)[C@@]12CO2` (stereo partly specified), the Potency (Tov-21-G) was “inactive” and the Potency (Tov112D) was “inactive”.

With `C=C(CO)C(=O)O[C@H]1C/C(C)=C/CC/C(CO)=C/[C@H]2OC(=O)C(=C)[C@H]12` the Potency (Tov-21-G) was “inactive” and the Potency (Tov112D) was “inactive”.
